In PubChem BioAssay:
Calls of active or inactive are those of the source.

Experiment: osmotic lysis modulators in infected erythrocytes, primary screen, PSAC antagonist project, cell-based, P. falciparum Indochina, OD700, 3 h (AID 1156)
Conditions: higher = more signal, called active from +8 up or from −8 down

z-score, inactive:
[N-]=[N+]=NCc1ccccc1[C@@H]1OC(c2ccc(OCCCO)cc2)=N[C@]1(CCS(=O)(=O)c1ccccc1)C(=O)O 0.296
CC1CC/C=C\[C@H]2OC34C=CCN(c5ccc(Cl)cc5)C(=O)[C@H]3N(C(C)CO)C(=O)[C@]4(C)C2C(=O)O1 (stereo not given in full) 0.335
C=CC[C@]1(C(=O)N2CCCCC2)N=C(c2ccc(OCCCO)cc2)O[C@H]1c1ccccc1CN=[N+]=[N-] 2.81
COc1ccc([Si](C)(C)[C@H]2[C@H](CC(=O)N3CCC[C@H]3CO)O[C@@]3(C(=O)N(Cc4ccc(N5CCOC5=O)cc4)c4ccccc43)[C@@H]2C)cc1 0.088
Cc1cc(C)c(C(O)C2C=CC3C(=O)N(c4ccccc4)C(=O)C3N2Nc2ccccc2F)c(C)c1 (stereo not given) -0.167
CC[C@@H]1O[Si](C(C)C)(C(C)C)c2c1cc(-c1cc(C)c(OC)c(C)c1)nc2-c1ccc(Oc2ccccc2)cc1 0.827
O[C@@H](Cc1ccccc1)[C@@H](/C=C/C1CC1)N(CC#Cc1ccccc1)Cc1ccccc1Br 0.108
COC(=O)C/C=C/C[C@]1(O)C(=O)N(C)c2ccccc21 -0.679
C=CC[C@@]1(C(=O)NCCCOC)N=C(c2ccc(OCCCO)cc2)O[C@@H]1c1ccccc1N=[N+]=[N-] 1.93
COC(=O)[C@@H]1N=C(c2ccc(OCCCO)cc2)O[C@@H]1C 0.404
CCCC=C(CCC)[C@@H](NC(=O)c1cccs1)c1ccc(C(=O)OC)cc1 -1.72
COc1cc(NN2C(C(O)c3cc(OC)c(OC)c(OC)c3)C=CC3C(=O)N(C)C(=O)C32)cc(OC)c1OC (stereo not given) 0.508
COc1cc(OC)c(C(O)C2C=CC3C(=O)N(Cc4ccccc4)C(=O)C3N2n2cnnc2)cc1Br (stereo not given) 1.34
C=CCC(OC(C)=O)[C@@H]1[C@@H](N(Cc2cc3ccccc3o2)C(=O)Cc2ccc(F)cc2)c2cc(OCCCO)ccc2N1C(=O)Cc1ccc2ccccc2c1 (stereo not given in full) -0.621
COc1ccc(CCNC(=O)[C@@H]2c3ccccc3C(=O)N(C3CCCCC3)[C@H]2c2ccc(CO)cc2)cc1 1.71
C[N+](C)(C)CCCC[C@@H]1NC(=O)[C@@H]2C[C@H](C(=O)NCCCCCCN)[C@H](c3cccc(OCCO)c3)N2C1=O 0.837
O=C1C2C=CC(C(O)C3CC=CCC3)N(Nc3ccccc3)C2C(=O)N1c1ccccc1 (stereo not given) 1.53
O=C1C2C=CC(C(O)c3ccco3)N(Nc3ccccc3F)C2C(=O)N1c1ccccc1 (stereo not given) -0.197
COC(=O)c1c(CC[C@@H](CO)NC(=O)N2CCC[C@H]2Cn2cc(C3(O)CCCCC3)nn2)oc(C(C)=O)c1C(=O)OC 1.14
C=C(/C(=C/C[C@H](OC(=O)c1ccncc1)c1ccc(CO)o1)c1cnc2ccccc2c1)C(C)C 1.47
COCC(=C=CC[C@H](O)c1ccccc1OCCO)C[C@H](O)c1ccccn1 1.74
CC(C)c1ccc(NN2C(C(O)c3ccc(F)cc3)C=CC3C(=O)N(c4ccccc4)C(=O)C32)cc1 (stereo not given) 0.0964
CO[C@H]1O[C@H](CO)[C@@H](OC(=O)Nc2ccc3c(c2)OCO3)[C@H](OC(=O)Nc2ccc3c(c2)OCO3)[C@@H]1OC(=O)Nc1ccc2c(c1)OCO2 1.55
CCCNC(=O)[C@@H]1c2ccccc2C(=O)N(Cc2ccc(OC(F)(F)F)cc2)[C@H]1c1ccc(CO)cc1 1.03
CCOC(=O)C[C@H]1[C@H](OC(=O)c2cc3ccccc3oc2=O)[C@@H](NC(=O)c2ccccc2)c2cc(OCCCO)ccc2N1C(=O)c1ccccc1 -0.35
CCCNC(=O)[C@@]1(C)c2ccccc2C(=O)N(c2ccc(C)cn2)[C@H]1c1ccc(CO)cc1 0.181
CC(C)C(O)C1C=CC2C(=O)N(c3ccccc3)C(=O)C2N1Nc1ccccc1 (stereo not given) 1.33
CCCCC(CC)C(O)C1C=CC2C(=O)N(c3ccccc3)C(=O)C2N1Nc1ccc(C#N)cc1 (stereo not given) 1.89
COc1ccc(CCNC(=O)[C@@]2(Cc3ccccc3I)c3ccccc3C(=O)N(C3CCCCC3)[C@H]2c2ccc(CO)cc2)cc1 1.27
[N-]=[N+]=Nc1ccccc1C[C@@]1(C(N)=O)N=C(c2ccc(OCCCO)cc2)O[C@@H]1c1ccccc1N=[N+]=[N-] 2.63
C=CCN1C(=O)[C@]2(CCS(=O)(=O)c3ccccc3)N=C(c3ccc(OCCCO)cc3)O[C@@H]2c2ccccc21 1.29
NC(=O)NCC#Cc1ccc2c(c1)[C@]1(C(=O)N2)[C@H](c2ccccc2OCCO)N2[C@H](c3ccccc3)[C@H](c3ccccc3)OC(=O)[C@H]2[C@@H]1C(=O)O -1.78
NCCCCCNC(=O)[C@H]1C[C@H]2C(=O)N3CCC[C@H]3C(=O)N2[C@H]1c1cccc(OCCO)c1 0.428
COc1ccc([Si](C)(C)[C@@H]2[C@@H](CCO)O[C@]3(C(=O)N(Cc4cccc(NC(=O)[C@H](C)O)c4)c4ccccc43)[C@H]2C)cc1 -1.04
CCCCN1CC=CC23O[C@@H]4/C=C\CCCOC(=O)C4[C@H]2C(=O)N(CCO)[C@@H]3C1=O (stereo not given in full) 0.504
